From PubChem BioAssay (NCI)
About 79,000 compounds went through this panel and 15% of them were active in at least one assay; those are over-represented in the sample as a whole. A number with no mark means an inactive call. Active and inactive are the calls of the source. No stated cut-off is given here; in the data, active means growth inhibition above about 70%; inactive means the rest.

What was measured:
[1] = NCI Yeast Anticancer Drug Screen. Data for the rad50 strain (AID 155);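 further: 0% = growth of vehicle-only cultures of the same strain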; conditions: S. cerevisiae rad50 strain growth inhibition, hits give high values
In short: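 Compounds were tested on a yeast strain with an engineered DNA damage repair alteration; the reported value is growth inhibition normalised to vehicle treatment.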

[2] = NCI Yeast Anticancer Drug Screen. Data for the mec2-1 strain (AID 157); conditions: S. cerevisiae mec2-1 strain, hits give high values
In short: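 Strain: mec2-1 (DNA repair/cell cycle alteration). Compound exposure, then growth measured; inhibition expressed relative to vehicle.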

[3] = NCI Yeast Anticancer Drug Screen. Data for the sgs1 mgt1 strain (AID 161);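 further: 0% = growth of cultures given vehicle only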; conditions: S. cerevisiae sgs1 mgt1 strain, hits give high values
In short: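 Genetically altered yeast, compound exposure, growth inhibition relative to vehicle.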

[4] = NCI Yeast Anticancer Drug Screen. Data for the cln2 rad14 strain (AID 165);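 further: 0% = growth equal to vehicle treated cultures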; conditions: S. cerevisiae cln2 rad14 strain, hits give high values
In short: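 Compounds are applied to the cln2 rad14 yeast strain, and growth is then compared with that of vehicle-treated cultures to give inhibition.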

[5] = NCI Yeast Anticancer Drug Screen. Data for the bub3 strain (AID 167); conditions: S. cerevisiae bub3 mutant strain, hits give high values
In short: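 Growth of a checkpoint-deficient yeast mutant is measured after compound exposure. Values represent inhibition relative to vehicle.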

[6] = NCI Yeast Anticancer Drug Screen. Data for the mlh1 rad18 strain (AID 175); conditions: S. cerevisiae mlh1 rad18 strain growth inhibition, hits give high values
In short: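 Read-out is yeast growth inhibition, calculated against vehicle-only controls. The compound was applied to a strain engineered with DNA damage repair alterations.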

[7] = at 5.0 µM (retest, dose inferred, filed as 0.5)
[8] = at 50.0 µM (retest, dose inferred, filed as 5.0)

Compound	growth inhibition [1, 7]	growth inhibition [1, 8]	growth inhibition ([1]; at 50.0 µM)	growth inhibition [2, 7]	growth inhibition [2, 8]	growth inhibition ([2]; at 50.0 µM)	growth inhibition [3, 7]	growth inhibition [3, 8]	growth inhibition ([3]; at 50.0 µM)	growth inhibition [4, 7]	growth inhibition [4, 8]	growth inhibition ([4]; at 50.0 µM)	growth inhibition [5, 7]	growth inhibition [5, 8]	growth inhibition ([5]; at 50.0 µM)	growth inhibition [6, 7]	growth inhibition [6, 8]	growth inhibition ([6]; at 50.0 µM)
COc1ccc2c(c1)N=C(N)n1c(nc3ccccc31)S2	-1%	51%	60.6%	-6%	42%	54.6%	-10%	83% (active)	74.3% (active)	-33%	34%	36.1%	-37%	36%	69.7%	-14%	57%	56.8%
NC1=C(O)C(=O)C(c2c3ccccc3cc3ccccc23)O1 (stereo not given)	16%	98% (active)	98.2% (active)	17%	98% (active)	98% (active)	8%	98% (active)	97.8% (active)	7%	95% (active)	95.9% (active)	16%	98% (active)	97.3% (active)	4%	98% (active)	97.5% (active)
C/C(=C/C(=O)/C=C/c1ccccc1)c1c(C)[nH]c2ccccc12	-24%	-3%	4.3%	-17%	3%	-19.1%	-6%	-4%	-7.4%	1%	-6%	34.4%	0%	1%	81.9% (active)	4%	16%	-0.4%
CC[C@]1(O)C[C@H]2[C@@H]3CCc4cc(OC)ccc4[C@H]3CC[C@]2(C)[C@H]1O	-3%	98% (active)	46%	-6%	98% (active)	48.5%	-4%	98% (active)	49.9%	-6%	87% (active)	68.9%	2%	97% (active)	49.8%	-4%	99% (active)	46.4%
COc1ccc(-c2[nH]c(-c3ccc(OC)cc3)c(-c3ccccn3)c2-c2ccccn2)cc1	-4%	16%	80.7% (active)	-16%	18%	91.7% (active)	0%	25%	95.4% (active)	7%	27%	69.5%	4%	-7%	83.5% (active)	-19%	11%	94.7% (active)
O=C(NC(OCc1ccccc1)(C(F)(F)F)C(F)(F)F)OCc1ccccc1	-14%	98% (active)	96% (active)	-5%	92% (active)	91% (active)	-9%	98% (active)	93.7% (active)	11%	96% (active)	94.8% (active)	13%	95% (active)	94.5% (active)	2%	98% (active)	96.5% (active)
CC(NC(=O)OCc1ccccc1)C(=O)NNc1ccccc1Cl (stereo not given)	88% (active)	96% (active)	97.5% (active)	9%	99% (active)	96.8% (active)	49%	99% (active)	91.4% (active)	29%	68%	98.2% (active)	73% (active)	42%	97.5% (active)	96% (active)	99% (active)	97.5% (active)
O=[N+]([O-])c1c(Br)ncn1Cc1ccccc1	26%	92% (active)	68.8%	22%	98% (active)	8.25%	14%	90% (active)	22.4%	21%	99% (active)	7.5%	35%	99% (active)	-4.85%	49%	94% (active)	38.4%
Oc1c(C(Nc2ccccn2)c2ccccc2)ccc2cccnc12 (stereo not given)	8%	97% (active)	94.6% (active)	19%	97% (active)	94.3% (active)	-4%	96% (active)	95.5% (active)	-11%	94% (active)	93% (active)	-9%	97% (active)	94.4% (active)	7%	96% (active)	94.5% (active)
COc1cccc(=O)cc1	5%	86% (active)	83.3% (active)	12%	51%	26.4%	11%	83% (active)	93.5% (active)	7%	32%	19.4%	3%	85% (active)	92.9% (active)	3%	94% (active)	76.4% (active)
